Test results: PubChem BioAssay AID1159580 (chemical genetic matrix, 2015)
The campaign covered roughly 5,500 compounds. About 2,000 (36%) were called active. Inconclusive results (about 18%) are left out. This is one part of the list. Unmarked numbers belong to inactive results. No stated cut-off is given here; in the data, active means normalized growth mostly below about 0.91 (no sharp cut-off); inconclusive means no clear call, values can overlap the other calls; inactive means mostly above about 0.92.

Experiment: chemical genetic growth profiling, strain panel (AID 1159580);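 further: tested at 20 µM; growth read once vehicle control cultures reached saturation at 30 °C; 1 = growth at the plate median or of vehicle wells; lower values mean less growth of the strain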
Conditions: growth OD
[1] = S. cerevisiae deletion strains, locus YAL013W, strain DEP1, active compounds read low
[2] = S. cerevisiae deletion strains, locus YDR150W, strain NUM1, active compounds read low
[3] = S. cerevisiae deletion strains, locus YGR078C, strain PAC10, active compounds read low
[4] = S. cerevisiae deletion strains, locus YJR075W, strain HOC1, active compounds read low
[5] = S. cerevisiae deletion strains, locus YNL153C, strain GIM3, active compounds read low
[6] = S. cerevisiae deletion strains, locus YPL055C, strain LGE1, active compounds read low
[7] = S. cerevisiae deletion strains, locus YPL241C, strain CIN2, active compounds read low
[8] = S. cerevisiae deletion strains, locus YBR229C, strain ROT2, active compounds read low
[9] = S. cerevisiae deletion strains, locus YCL061C, strain MRC1, active compounds read low
[10] = S. cerevisiae deletion strains, locus YDL101C, strain DUN1, active compounds read low
[11] = S. cerevisiae deletion strains, locus YDL134C, strain PPH21, active compounds read low
[12] = S. cerevisiae deletion strains, locus YEL061C, strain CIN8, active compounds read low
[13] = S. cerevisiae deletion strains, locus YHR030C, strain SLT2, active compounds read low
[14] = S. cerevisiae deletion strains, locus YHR087W, strain rtc3, active compounds read low
[15] = S. cerevisiae deletion strains, locus YJR043C, strain POL32, active compounds read low
[16] = S. cerevisiae deletion strains, locus YLR039C, strain RIC1, active compounds read low
[17] = S. cerevisiae deletion strains, locus YLR058C, strain SHM2 (second series), active compounds read low
[18] = S. cerevisiae deletion strains, locus YLR085C, strain ARP6, active compounds read low
[19] = S. cerevisiae deletion strains, locus YLR262C, strain YPT6, active compounds read low
[20] = S. cerevisiae deletion strains, locus YML094W, strain GIM5, active compounds read low
[21] = S. cerevisiae deletion strains, locus YMR219W, strain ESC1, active compounds read low
[22] = S. cerevisiae deletion strains, locus YMR263W, strain SAP30, active compounds read low
[23] = S. cerevisiae deletion strains, locus YNL298W, strain CLA4 (second series), active compounds read low
[24] = S. cerevisiae deletion strains, locus YNL322C, strain KRE1, active compounds read low
[25] = S. cerevisiae deletion strains, locus YNR030W, strain Alg12, active compounds read low
[26] = S. cerevisiae deletion strains, locus YPR135W, strain CTF4, active compounds read low

## CCCN(CCC)C1CCc2cccc(O)c2C1 (stereo not drawn)
[1]
  normalized growth: 1
S. cerevisiae deletion strains, locus YAL040C, strain CLN3, active compounds read low
  normalized growth: 0.984
S. cerevisiae deletion strains, locus YCL061C, strain MRC1 (second series), active compounds read low
  normalized growth: 1
[2]
  normalized growth: 0.998
S. cerevisiae deletion strains, locus YDR363W, strain ESC2, active compounds read low
  normalized growth: 1.01
S. cerevisiae deletion strains, locus YER002W, strain NOP16, active compounds read low
  normalized growth: 1
[3]
  normalized growth: 1.01
[4]
  normalized growth: 0.995
S. cerevisiae deletion strains, locus YNL128W, strain TEP1, active compounds read low
  normalized growth: 1
[5]
  normalized growth: 1.1
S. cerevisiae deletion strains, locus YNL175C, strain NOP13, active compounds read low
  normalized growth: 1.01
S. cerevisiae deletion strains, locus YNL197C, strain WHI3, active compounds read low
  normalized growth: 1.01
S. cerevisiae deletion strains, locus YNL224C, strain SQS1, active compounds read low
  normalized growth: 1.02
S. cerevisiae deletion strains, locus YOR083W, strain WHI5 (second series), active compounds read low
  normalized growth: 1.01
[6]
  normalized growth: 1
[7]
  normalized growth: 1

## Cc1onc(-c2ccccc2)c1NC(=O)Nc1c(Cl)cccc1Cl
[1]
  normalized growth: 0.995
[8]
  normalized growth: 0.983
[9]
  normalized growth: 0.963
[10]
  normalized growth: 0.988
[11]
  normalized growth: 0.996
[2]
  normalized growth: 0.973
[12]
  normalized growth: 0.991
[3]
  normalized growth: 1
S. cerevisiae deletion strains, locus YGR229C, strain SMI1, active compounds read low
  normalized growth: 0.996
[13]
  normalized growth: 0.811
[14]
  normalized growth: 0.975
[15]
  normalized growth: 0.969
[4]
  normalized growth: 0.975
S. cerevisiae deletion strains, locus YKL190W, strain CNB1, active compounds read low
  normalized growth: 1
[16]
  normalized growth: 0.668 (active)
[17]
  normalized growth: 0.988
[18]
  normalized growth: 0.946
[19]
  normalized growth: 0.572 (active)
[20]
  normalized growth: 0.949
[21]
  normalized growth: 0.991
[22]
  normalized growth: 0.999
[5]
  normalized growth: 1.01
[23]
  normalized growth: 0.974
[24]
  normalized growth: 0.976
[25]
  normalized growth: 0.983
S. cerevisiae deletion strains, locus YOL006C, strain TOP1, active compounds read low
  normalized growth: 0.803
[6]
  normalized growth: 0.997
[7]
  normalized growth: 0.941
[26]
  normalized growth: 0.933

## Cc1onc(-c2c(F)cccc2Cl)c1C(=O)Oc1ccccc1
[1]
  normalized growth: 0.964
[8]
  normalized growth: 0.962
[9]
  normalized growth: 0.963
[10]
  normalized growth: 0.938
[11]
  normalized growth: 0.993
[2]
  normalized growth: 0.943
[12]
  normalized growth: 0.908 (active)
[3]
  normalized growth: 0.945
[13]
  normalized growth: 0.727
[14]
  normalized growth: 0.948
[15]
  normalized growth: 0.951
[4]
  normalized growth: 0.939
[16]
  normalized growth: 0.857
[17]
  normalized growth: 0.973
[18]
  normalized growth: 0.838
[19]
  normalized growth: 0.839
[20]
  normalized growth: 0.978
[21]
  normalized growth: 0.966
[22]
  normalized growth: 0.979
S. cerevisiae deletion strains, locus YMR307W, strain GAS1, active compounds read low
  normalized growth: 0.705
[5]
  normalized growth: 0.984
[23]
  normalized growth: 0.98
[24]
  normalized growth: 0.973
[25]
  normalized growth: 0.989
[6]
  normalized growth: 0.97
[7]
  normalized growth: 0.994
[26]
  normalized growth: 0.948
S. cerevisiae strains, strain wild type, active compounds read low
  normalized growth: 0.935
